Measured values published in the supplement of paper PMC10849652.
The full data set covers some 8,800 targets. This sample favours those with a hit. About 0.5% of all pairs of compound and target were hits. Unmarked numbers belong to inactive results.

Compound: Cc1cccc(CC(=O)N2CCc3c2ccc(-c2cn(C)c4ncnc(N)c24)c3F)n1
Assay: log2 fold change, soluble protein after heating vs DMSO (PISA); higher = thermal stabilisation; K562 lysate, 10 uM; active = over 0.2 and 3.5 SD of the protein, either way, in both replicates (recomputed)
Summary of the method: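 To prepare the extract, K562 pellets were dounce-homogenised in PBS pH 7.4 with 1 mM MgCl2, giving crude material at 1 mg/mL protein. This was treated with 10 μM compound for 30 min, then heated in aliquots for 3 min over 48°C-58°C before pooling and addition of NP-40 to 0.5% at 4°C. Centrifugation at 21,000xg for 90 min left soluble protein in the supernatant, which TMTpro 16plex LC-MS/MS quantified with equalised channel sums. Results are log-two fold changes in thermal stability compared with solvent controls, from duplicates.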

Chain of UniProt Q4ADV7 (Q4ADV7 whole entry, looked up): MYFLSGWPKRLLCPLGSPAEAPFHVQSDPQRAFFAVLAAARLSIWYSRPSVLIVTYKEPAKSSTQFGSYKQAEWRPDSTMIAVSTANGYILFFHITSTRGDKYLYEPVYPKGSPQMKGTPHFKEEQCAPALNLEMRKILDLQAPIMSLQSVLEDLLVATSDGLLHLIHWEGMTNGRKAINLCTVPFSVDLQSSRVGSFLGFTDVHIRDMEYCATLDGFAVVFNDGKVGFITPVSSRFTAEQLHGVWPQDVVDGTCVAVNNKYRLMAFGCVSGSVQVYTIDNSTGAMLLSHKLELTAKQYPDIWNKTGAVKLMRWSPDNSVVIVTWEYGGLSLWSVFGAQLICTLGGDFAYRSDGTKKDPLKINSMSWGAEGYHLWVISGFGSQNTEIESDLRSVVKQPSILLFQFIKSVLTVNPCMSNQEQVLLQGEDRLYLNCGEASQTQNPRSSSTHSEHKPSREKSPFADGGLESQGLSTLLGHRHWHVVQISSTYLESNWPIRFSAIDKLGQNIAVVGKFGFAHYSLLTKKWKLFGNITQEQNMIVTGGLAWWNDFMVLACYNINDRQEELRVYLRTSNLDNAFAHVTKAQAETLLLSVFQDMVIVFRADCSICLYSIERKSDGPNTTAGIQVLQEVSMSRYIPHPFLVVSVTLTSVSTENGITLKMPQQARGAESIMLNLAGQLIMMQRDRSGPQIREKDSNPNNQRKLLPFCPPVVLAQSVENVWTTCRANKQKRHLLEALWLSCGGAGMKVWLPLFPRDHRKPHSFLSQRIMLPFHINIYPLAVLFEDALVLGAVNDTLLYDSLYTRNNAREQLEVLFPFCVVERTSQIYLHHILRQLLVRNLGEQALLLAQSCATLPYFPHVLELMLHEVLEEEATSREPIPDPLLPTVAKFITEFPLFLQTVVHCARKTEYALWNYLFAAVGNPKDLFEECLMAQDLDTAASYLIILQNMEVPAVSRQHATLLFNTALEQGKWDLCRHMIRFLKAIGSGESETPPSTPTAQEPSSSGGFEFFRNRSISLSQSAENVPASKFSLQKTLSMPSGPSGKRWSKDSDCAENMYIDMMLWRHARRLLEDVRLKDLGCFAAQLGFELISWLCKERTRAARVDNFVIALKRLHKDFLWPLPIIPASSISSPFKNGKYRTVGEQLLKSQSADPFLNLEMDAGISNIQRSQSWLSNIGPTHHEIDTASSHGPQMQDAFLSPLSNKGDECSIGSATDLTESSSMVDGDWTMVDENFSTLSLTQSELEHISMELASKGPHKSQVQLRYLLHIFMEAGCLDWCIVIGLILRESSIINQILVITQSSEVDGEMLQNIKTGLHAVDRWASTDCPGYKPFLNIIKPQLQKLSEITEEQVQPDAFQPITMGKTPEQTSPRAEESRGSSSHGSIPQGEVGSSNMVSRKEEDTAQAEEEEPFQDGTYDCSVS
Chain of UniProt Q9UL25 (Q9UL25 whole entry, looked up): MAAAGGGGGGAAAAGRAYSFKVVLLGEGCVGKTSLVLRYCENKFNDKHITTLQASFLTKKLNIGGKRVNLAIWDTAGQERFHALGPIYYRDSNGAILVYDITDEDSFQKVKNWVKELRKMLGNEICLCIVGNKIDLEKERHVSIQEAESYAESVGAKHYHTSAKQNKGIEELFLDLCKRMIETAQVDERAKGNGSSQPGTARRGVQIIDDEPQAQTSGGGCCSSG
Chain of UniProt Q8NC42 (Q8NC42 whole entry, looked up): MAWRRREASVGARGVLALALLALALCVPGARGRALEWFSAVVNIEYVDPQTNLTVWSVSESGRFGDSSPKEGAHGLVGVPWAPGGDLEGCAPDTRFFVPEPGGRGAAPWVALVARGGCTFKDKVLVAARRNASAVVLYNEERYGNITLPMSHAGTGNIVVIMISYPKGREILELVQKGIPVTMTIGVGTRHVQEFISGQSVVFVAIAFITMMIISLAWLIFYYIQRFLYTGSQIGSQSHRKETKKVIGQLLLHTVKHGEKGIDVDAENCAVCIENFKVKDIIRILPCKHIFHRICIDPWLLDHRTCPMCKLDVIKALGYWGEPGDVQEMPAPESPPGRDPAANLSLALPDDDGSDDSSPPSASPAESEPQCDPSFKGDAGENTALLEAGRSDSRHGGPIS
Chain of UniProt P55735 (P55735 whole entry, looked up): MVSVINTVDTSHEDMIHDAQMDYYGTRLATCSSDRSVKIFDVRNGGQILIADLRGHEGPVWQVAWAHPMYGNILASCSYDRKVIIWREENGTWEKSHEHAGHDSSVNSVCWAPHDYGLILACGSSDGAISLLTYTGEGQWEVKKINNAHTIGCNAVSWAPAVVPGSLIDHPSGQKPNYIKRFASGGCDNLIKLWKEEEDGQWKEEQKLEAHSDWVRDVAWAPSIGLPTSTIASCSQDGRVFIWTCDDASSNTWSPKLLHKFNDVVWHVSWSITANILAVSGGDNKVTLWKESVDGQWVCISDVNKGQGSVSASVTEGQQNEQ
Chain of UniProt Q9H1K0 (Q9H1K0 whole entry, looked up): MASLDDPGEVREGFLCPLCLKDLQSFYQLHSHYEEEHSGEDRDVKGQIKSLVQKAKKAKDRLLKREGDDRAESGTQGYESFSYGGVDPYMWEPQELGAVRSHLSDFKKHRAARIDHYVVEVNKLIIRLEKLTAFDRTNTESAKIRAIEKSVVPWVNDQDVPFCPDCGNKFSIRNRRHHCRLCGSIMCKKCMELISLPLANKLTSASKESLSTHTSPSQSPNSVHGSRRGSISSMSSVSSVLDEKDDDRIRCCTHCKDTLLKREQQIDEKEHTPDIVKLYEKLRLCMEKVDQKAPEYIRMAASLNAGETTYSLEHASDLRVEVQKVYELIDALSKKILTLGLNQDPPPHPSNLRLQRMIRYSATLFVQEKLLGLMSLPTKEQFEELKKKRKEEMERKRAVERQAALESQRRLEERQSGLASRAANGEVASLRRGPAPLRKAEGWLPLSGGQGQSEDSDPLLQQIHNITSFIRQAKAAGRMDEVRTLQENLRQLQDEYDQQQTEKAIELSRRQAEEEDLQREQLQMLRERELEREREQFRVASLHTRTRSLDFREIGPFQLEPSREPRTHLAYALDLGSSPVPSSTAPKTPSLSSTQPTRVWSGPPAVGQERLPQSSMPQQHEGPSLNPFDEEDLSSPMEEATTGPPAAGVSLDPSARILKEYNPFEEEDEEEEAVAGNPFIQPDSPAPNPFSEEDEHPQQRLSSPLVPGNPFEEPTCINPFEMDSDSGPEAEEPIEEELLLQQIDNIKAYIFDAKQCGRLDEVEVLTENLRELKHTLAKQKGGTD
Chain of UniProt Q6UVJ0 (Q6UVJ0 whole entry, looked up): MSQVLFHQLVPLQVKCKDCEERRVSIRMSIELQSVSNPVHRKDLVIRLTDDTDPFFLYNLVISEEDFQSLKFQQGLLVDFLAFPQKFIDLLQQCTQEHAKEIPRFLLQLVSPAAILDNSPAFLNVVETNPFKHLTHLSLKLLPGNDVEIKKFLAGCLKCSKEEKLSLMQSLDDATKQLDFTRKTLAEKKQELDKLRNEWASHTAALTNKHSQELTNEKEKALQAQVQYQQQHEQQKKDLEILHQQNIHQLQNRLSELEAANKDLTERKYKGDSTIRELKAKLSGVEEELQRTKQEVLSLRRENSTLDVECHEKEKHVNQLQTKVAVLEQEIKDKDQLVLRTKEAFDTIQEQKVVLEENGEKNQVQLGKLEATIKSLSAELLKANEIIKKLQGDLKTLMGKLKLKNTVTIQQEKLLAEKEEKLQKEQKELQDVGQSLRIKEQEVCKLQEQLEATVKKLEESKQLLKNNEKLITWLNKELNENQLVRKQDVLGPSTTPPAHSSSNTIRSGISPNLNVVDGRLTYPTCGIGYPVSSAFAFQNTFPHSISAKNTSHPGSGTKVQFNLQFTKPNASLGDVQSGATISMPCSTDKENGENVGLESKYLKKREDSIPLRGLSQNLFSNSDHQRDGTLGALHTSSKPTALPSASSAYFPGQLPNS
Chain of UniProt Q8NBX0 (Q8NBX0 whole entry, looked up): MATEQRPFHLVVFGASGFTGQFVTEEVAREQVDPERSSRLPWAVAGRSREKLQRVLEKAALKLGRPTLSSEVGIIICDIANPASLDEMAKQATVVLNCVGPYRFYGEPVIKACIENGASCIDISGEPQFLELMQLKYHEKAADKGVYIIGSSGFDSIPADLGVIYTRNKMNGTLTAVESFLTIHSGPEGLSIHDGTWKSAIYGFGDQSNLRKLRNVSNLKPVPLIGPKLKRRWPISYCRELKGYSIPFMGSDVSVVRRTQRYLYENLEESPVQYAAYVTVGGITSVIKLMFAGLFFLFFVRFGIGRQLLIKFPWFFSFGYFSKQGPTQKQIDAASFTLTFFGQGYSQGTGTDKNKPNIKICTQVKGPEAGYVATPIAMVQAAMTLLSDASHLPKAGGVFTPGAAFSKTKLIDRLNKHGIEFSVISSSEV
Chain of UniProt P38159 (P38159 whole entry, looked up): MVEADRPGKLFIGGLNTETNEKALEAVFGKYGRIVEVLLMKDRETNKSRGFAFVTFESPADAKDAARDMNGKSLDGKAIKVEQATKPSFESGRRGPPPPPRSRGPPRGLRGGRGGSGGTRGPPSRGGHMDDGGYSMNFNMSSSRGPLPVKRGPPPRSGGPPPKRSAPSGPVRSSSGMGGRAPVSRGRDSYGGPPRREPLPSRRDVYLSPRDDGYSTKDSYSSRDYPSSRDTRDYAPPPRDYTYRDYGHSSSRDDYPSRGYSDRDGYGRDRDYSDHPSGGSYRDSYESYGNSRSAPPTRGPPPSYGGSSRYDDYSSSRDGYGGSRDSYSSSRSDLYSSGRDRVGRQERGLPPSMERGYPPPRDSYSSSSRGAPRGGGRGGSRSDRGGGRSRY
Chain of UniProt Q00765 (Q00765 whole entry, looked up): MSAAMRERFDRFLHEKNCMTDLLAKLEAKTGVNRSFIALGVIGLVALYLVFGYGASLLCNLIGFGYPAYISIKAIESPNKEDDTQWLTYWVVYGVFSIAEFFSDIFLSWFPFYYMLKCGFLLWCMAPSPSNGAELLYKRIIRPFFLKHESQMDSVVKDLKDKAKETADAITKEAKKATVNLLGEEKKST
Chain of UniProt P31949 (P31949 whole entry, looked up): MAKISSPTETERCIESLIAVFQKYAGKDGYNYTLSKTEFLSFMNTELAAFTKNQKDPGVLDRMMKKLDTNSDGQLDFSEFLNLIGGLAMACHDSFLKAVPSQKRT

Target	log2 fold change
RDH10 (UniProt Q8IZV5)	0.043
RPTOR (UniProt Q8N122)	0.009
SASS6 (UniProt Q6UVJ0)	-0.054
RBBP7 isoform 2 (UniProt Q16576)	-0.011
RAB21 (UniProt Q9UL25)	-0.09
RBSN (UniProt Q9H1K0)	0.059
RECQL5 (UniProt O94762)	-0.09
SAP30 (UniProt O75446)	0.012
R3HCC1 (UniProt Q9Y3T6)	0.08
RPL31 (UniProt P62899)	0.029
S100A11 (UniProt P31949)	-0.032
RFC2 (UniProt P35250)	0.041
RPL27 (UniProt P61353)	-0.118
RXRB isoform 3 (UniProt P28702)	0.023
RIC1 (UniProt Q4ADV7)	0.108
RAPGEF2, A0A2R8YGD3	0.266
REEP5 (UniProt Q00765)	0.055

Target	log2 fold change
QTRT2 isoform 4 (UniProt Q9H974)	0.256 (active)
RAP1GAP isoform 4 (UniProt P47736)	0.007
REXO4 (UniProt Q9GZR2)	-0.139
RIOK2 (UniProt Q9BVS4)	-0.012
RNF17 (UniProt Q9BXT8)	-0.257
SCCPDH (UniProt Q8NBX0)	0.034
RPS26P11 (UniProt Q5JNZ5)	0.24 (active)
RBM23 isoform 2 (UniProt Q86U06)	0.083
RBMX (UniProt P38159)	0.022
RNASEH2B (UniProt Q5TBB1)	-0.064
RNF168 (UniProt Q8IYW5)	-0.036
RALA (UniProt P11233)	0.217 (active)
RPS4X (UniProt P62701)	-0.04
RETREG2 (UniProt Q8NC44)	0.122
SEC13 isoform 3 (UniProt P55735)	-0.068
RNF149 (UniProt Q8NC42)	-0.013
